PubChem BioAssay AID1159580 (chemical genetic matrix, 2015)
The campaign covered roughly 5,500 compounds. About 2,000 (36%) were called active. About 18% were inconclusive and are not listed. No stated cut-off is given here; in the data, active means normalized growth mostly below about 0.91 (no sharp cut-off); inconclusive means no clear call, values can overlap the other calls; inactive means mostly above about 0.92. Some of the results follow.

Assay: chemical genetic growth profiling, strain panel (AID 1159580);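 further: tested at 20 µM; growth read once vehicle control cultures reached saturation at 30 °C; 1 = growth at the plate median or of vehicle wells; lower values mean less growth of the strain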
Conditions: growth OD

Measured: normalized growth

COS(C)(=O)=O
inactive: S. cerevisiae deletion strains, locus YJR075W, strain HOC1, active compounds read low 1.01 | S. cerevisiae deletion strains, locus YKL009W, strain mrt4, active compounds read low 1.03 | S. cerevisiae deletion strains, locus YKL068W, active compounds read low 1.01 | S. cerevisiae deletion strains, locus YKL085W, strain MDH1 (second series), active compounds read low 1.02 | S. cerevisiae deletion strains, locus YKL085W, strain MDH1, active compounds read low 1.02 | S. cerevisiae deletion strains, locus YKL160W, strain elf1, active compounds read low 1 | S. cerevisiae deletion strains, locus YKL190W, strain CNB1, active compounds read low 1 | S. cerevisiae deletion strains, locus YKR001C, strain vps1, active compounds read low 1.01 | S. cerevisiae deletion strains, locus YKR026C, strain gcn3, active compounds read low 0.996 | S. cerevisiae deletion strains, locus YKR091W, strain srl3, active compounds read low 0.993 | S. cerevisiae deletion strains, locus YLL001W, strain dnm1, active compounds read low 0.996 | S. cerevisiae deletion strains, locus YLL026W, active compounds read low 0.996 | S. cerevisiae deletion strains, locus YLL041C, strain sdh2, active compounds read low 1 | S. cerevisiae deletion strains, locus YLR027C, strain aat2, active compounds read low 0.97 | S. cerevisiae deletion strains, locus YLR039C, strain RIC1, active compounds read low 1.07 | S. cerevisiae deletion strains, locus YLR058C, strain SHM2, active compounds read low 1.01 | S. cerevisiae deletion strains, locus YLR102C, strain apc9, active compounds read low 1.01 | S. cerevisiae deletion strains, locus YLR113W, strain HOG1, active compounds read low 0.983 | S. cerevisiae deletion strains, locus YLR221C, strain rsa3, active compounds read low 0.961 | S. cerevisiae deletion strains, locus YLR258W, strain gsy2, active compounds read low 1.03 | S. cerevisiae deletion strains, locus YLR262C, strain YPT6 (second series), active compounds read low 0.997 | S. cerevisiae deletion strains, locus YLR262C, strain YPT6, active compounds read low 1.06 | S. cerevisiae deletion strains, locus YLR268W, strain sec22, active compounds read low 0.973 | S. cerevisiae deletion strains, locus YLR320W, strain mms22, active compounds read low 0.954 | S. cerevisiae deletion strains, locus YLR330W, strain CHS5, active compounds read low 1.01 | S. cerevisiae deletion strains, locus YLR342W, strain FKS1 (second series), active compounds read low 1.08 | S. cerevisiae deletion strains, locus YLR342W, strain FKS1, active compounds read low 0.992 | S. cerevisiae deletion strains, locus YLR357W, strain rsc2, active compounds read low 0.935 | S. cerevisiae deletion strains, locus YLR370C, strain arc18, active compounds read low 1 | S. cerevisiae deletion strains, locus YLR371W, strain rom2, active compounds read low 1.02 | S. cerevisiae deletion strains, locus YLR384C, strain iki3, active compounds read low 0.982 | S. cerevisiae deletion strains, locus YLR418C, strain cdc73, active compounds read low 0.95 | S. cerevisiae deletion strains, locus YML016C, strain PPZ1, active compounds read low 1 | S. cerevisiae deletion strains, locus YML032C, strain rad52, active compounds read low 1.03 | S. cerevisiae deletion strains, locus YML120C, strain ndi1, active compounds read low 1 | S. cerevisiae deletion strains, locus YML124C, strain tub3, active compounds read low 1.01 | S. cerevisiae deletion strains, locus YMR058W, strain fet3, active compounds read low 1.02 | S. cerevisiae deletion strains, locus YMR078C, strain ctf18, active compounds read low 1.02 | S. cerevisiae deletion strains, locus YMR125W, strain sto1, active compounds read low 0.992 | S. cerevisiae deletion strains, locus YMR129W, active compounds read low 0.997 | S. cerevisiae deletion strains, locus YMR205C, strain PFK2, active compounds read low 1 | S. cerevisiae deletion strains, locus YMR223W, strain ubp8, active compounds read low 1.05 | S. cerevisiae deletion strains, locus YMR231W, strain pep5, active compounds read low 0.985 | S. cerevisiae deletion strains, locus YMR263W, strain SAP30, active compounds read low 0.995 | S. cerevisiae deletion strains, locus YMR307W, strain GAS1, active compounds read low 1.05 | S. cerevisiae deletion strains, locus YNL067W, strain RPL9B, active compounds read low 1 | S. cerevisiae deletion strains, locus YNL071W, strain lat1, active compounds read low 1 | S. cerevisiae deletion strains, locus YNL128W, strain TEP1, active compounds read low 0.987 | S. cerevisiae deletion strains, locus YNL153C, strain GIM3, active compounds read low 0.976 | S. cerevisiae deletion strains, locus YNL183C, strain NPR1, active compounds read low 1 | S. cerevisiae deletion strains, locus YNL209W, strain ssb2, active compounds read low 1.01 | S. cerevisiae deletion strains, locus YNL233W, strain BNI4, active compounds read low 0.99 | S. cerevisiae deletion strains, locus YNL248C, strain rpa49, active compounds read low 0.998 | S. cerevisiae deletion strains, locus YNL250W, strain rad50, active compounds read low 1.02 | S. cerevisiae deletion strains, locus YNL271C, strain bni1, active compounds read low 1.02 | S. cerevisiae deletion strains, locus YNL298W, strain CLA4, active compounds read low 1.02 | S. cerevisiae deletion strains, locus YNL307C, strain MCK1, active compounds read low 1.03 | S. cerevisiae deletion strains, locus YNL322C, strain KRE1 (second series), active compounds read low 0.976 | S. cerevisiae deletion strains, locus YNL322C, strain KRE1, active compounds read low 1.01 | S. cerevisiae deletion strains, locus YNR049C, strain mso1, active compounds read low 0.995 | S. cerevisiae deletion strains, locus YNR052C, strain pop2, active compounds read low 1.03 | S. cerevisiae deletion strains, locus YOL006C, strain TOP1, active compounds read low 1.03 | S. cerevisiae deletion strains, locus YOL012C, strain htz1 0.976 | S. cerevisiae deletion strains, locus YOL147C, strain pex11, active compounds read low 1.01 | S. cerevisiae deletion strains, locus YOR001W, strain rrp6, active compounds read low 0.942 | S. cerevisiae deletion strains, locus YOR061W, strain CKA2, active compounds read low 1 | S. cerevisiae deletion strains, locus YOR069W, strain VPS5, active compounds read low 1.01 | S. cerevisiae deletion strains, locus YOR070C, strain gyp1, active compounds read low 0.989 | S. cerevisiae deletion strains, locus YOR080W, strain dia2, active compounds read low 0.986 | S. cerevisiae deletion strains, locus YOR083W, strain WHI5, active compounds read low 1.01 | S. cerevisiae deletion strains, locus YOR106W, strain vam3, active compounds read low 1.03 | S. cerevisiae deletion strains, locus YOR136W, strain idh2, active compounds read low 1.01 | S. cerevisiae deletion strains, locus YOR144C, strain elg1, active compounds read low 1 | S. cerevisiae deletion strains, locus YOR184W, strain ser1, active compounds read low 1.05 | S. cerevisiae deletion strains, locus YOR231W, strain MKK1, active compounds read low 0.987 | S. cerevisiae deletion strains, locus YOR265W, strain rbl2, active compounds read low 0.999 | S. cerevisiae deletion strains, locus YOR270C, strain vph1, active compounds read low 0.981 | S. cerevisiae deletion strains, locus YOR290C, strain snf2, active compounds read low 0.995 | S. cerevisiae deletion strains, locus YOR316C, strain cot1, active compounds read low 1.02 | S. cerevisiae deletion strains, locus YPL051W, strain arl3, active compounds read low 1.02 | S. cerevisiae deletion strains, locus YPL055C, strain LGE1, active compounds read low 0.968 | S. cerevisiae deletion strains, locus YPL078C, strain atp4, active compounds read low 1.01 | S. cerevisiae deletion strains, locus YPL106C, strain sse1, active compounds read low 0.99 | S. cerevisiae deletion strains, locus YPL240C, strain hsp82, active compounds read low 0.995 | S. cerevisiae deletion strains, locus YPL241C, strain CIN2, active compounds read low 1 | S. cerevisiae deletion strains, locus YPL256C, strain CLN2, active compounds read low 0.99 | S. cerevisiae deletion strains, locus YPR119W, strain clb2, active compounds read low 1 | S. cerevisiae deletion strains, locus YPR141C, strain kar3, active compounds read low 1.02 | S. cerevisiae deletion strains, locus YPR163C, strain tif3, active compounds read low 1 | S. cerevisiae deletion strains, locus YPR167C, strain met16, active compounds read low 1.01 | S. cerevisiae deletion strains, strain wtn01, active compounds read low 0.981 | S. cerevisiae strains, strain wild type, active compounds read low 1.01
